This is part of a sample that, as a whole, favours compounds with a hit. Of some 83,000 tested, about 20% had one in any assay.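 Method: cells in 96-well plates; compound added at one concentration; 48 h incubation; percent growth measured; values under 10 scored active.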 Values without a mark were called inactive. Calls of active or inactive are those of the source.
The molecules below were run on U251 CNS (assay: NCI-60 one-dose screen, 48 h (100 = growth as untreated, 0 = no growth, -100 = all killed)). Conditions: 10 µM unless noted.
Experimental: Growth inhibition of the U251 human tumor cell line is measured as a screen for anti-cancer activity. Cells are grown in 96 well plates and exposed to the test compound for 48 hours. Compounds are tested at a single concentration, which is 10^-5 M for most compounds. The reported endpoint is percent growth (GI% or GIPRCNT), where numbers from 0 - 100% represent growth inhibition, and numbers from -100% - 0 represent cell death. For example, a value of 40 represents 60% growth inhibition. A value of 0 means no net growth occurred over the course of the experiment. A value of -40 indicates 40% of cells at the beginning of the experiment died by the end of the experiment. A value of -100 means all cells are dead at the end of the experiment.
NCI-60 Human Tumor Cell Lines Screen was performed using the standard one-dose NCI protocol, which is described in more detail at https://dtp.cancer.gov/discovery_development/nci-60/default.htm.
Compounds with GIPRCNT values below 10 were considered active. Activity score was based on GIPRCNT using the following formula: […]
Score is 0 for GIPRCNT values of 100 or above, 50 for GIPRCNT values of 0, and 100 for GIPRCNT values of -100.

Structure (SMILES) | growth
CCN1C(=O)/C(=c2\sc3n(c2=O)NC2C(N=3)N(CC)C(=O)N2CC)c2ccccc21 (stereo not given) | 33.4%
Cc1ccc(S(=O)(=O)Nc2ccc(Cl)cc2)cc1 | 96.4%
C=C(C)[C@@H]1CC[C@]2(C(=O)NCCCN(CCC#N)CCC#N)CC[C@]3(C)[C@H](CC[C@@H]4[C@@]5(C)CCC(=O)C(C)(C)[C@@H]5CC[C@]43C)[C@@H]12 | 94.1%
CCOC(=O)C1=C(C)NC(C)=C(C(=O)OCC)C1c1cc(Br)c(O)c(OC)c1 | 33.1%
CN1CCN(CCCNc2nccc(-c3c(-c4ccc(F)c(O)c4)nc4sccn34)n2)S1(=O)=O | 106%
Clc1ccc(C2CC(c3cccc(Nc4ccncc4)c3)=NN2c2cc(Cl)cc(Cl)c2)cc1 (stereo not given) | 0.417% (active)
Cc1[nH]c(C(=O)Nc2ccccc2OCc2cccc(C(=O)NCCN)c2)c(Cl)c1Cl | 4.71% (active)
COc1cc(NCCN(CC(C)C)C2CCCC2)c2ncccc2c1 | 94.1%
CN1CCN(c2cc(F)c(NC3=C(Cl)C(=O)c4ncccc4C3=O)c(F)c2)CC1 | -9.88% (active)
COc1cccc(-c2nc3occn3c2-c2ccnc(NCCCNS(=O)(=O)c3cccc(F)c3)n2)c1 | 111%
COc1cc(CCNc2nc3cc(N)cc(N)c3nc2-c2ccccc2)cc(OC)c1 | -80.3% (active)
CC(=O)c1cc2c(N)c(C(=O)Nc3cncc4ccccc34)sc2nc1C | 106%
CC[N+](CC)(CCCC(C)[N+]1(Cc2ccccc2)C(C)=CC=C1C)Cc1ccccc1 (stereo not given) | 106%
CCCN=C(N)c1ccc(NC(=O)c2ccc(C(=O)Nc3ccc(C(N)=NCCC)cc3)cc2)cc1 | 107%
COc1ccc(/C=C/C(=O)c2ccc(Nc3ncnc4ccccc34)cc2)cc1OC | 54.1%
COc1cc(C(=O)/C=C/c2c(C)n([O-])c3ccc(Cl)cc3[n+]2=O)cc(OC)c1OC | 61.4%
O=C(OC(OC(=O)c1cc(Cl)cc(Cl)c1)c1cccc2ccccc12)c1ccccc1 (stereo not given) | 98.3%
O=C(Nc1ccc(Cl)cc1)Nc1ccc(Cl)c(Cl)c1 | 8.94% (active)
C=C(C)[C@@H]1CC[C@]2(CO)CC[C@]3(C)[C@H](CC[C@@H]4[C@@]5(C)CCCNC(C)(C)[C@@H]5CC[C@]43C)[C@@H]12 | 7.49% (active)
COc1ccccc1N1CCN(C(=O)c2ccc3nc(NC(=O)c4ccc(NCCc5ccccc5)c([N+](=O)[O-])c4)sc3c2)CC1 | 86.4%

Structure (SMILES) | growth
Cn1c(=O)c2[nH]c(CCCc3nc4c([nH]3)c(=O)n(C)c(=O)n4C)nc2n(C)c1=O | 107%
Cn1/c(=N/NC(N)=S)ccc2ccccc21 | 97.5%
Cn1c(COC(=O)NCCc2ccccn2)nc2c(N3CCOCC3)nc(Cl)nc21 | 9.11% (active)
COc1ccc(OC)c(/C=C/[C@H]2O[C@@H](C)[C@H](O)[C@@H]2O)c1 | 94%
c1ccc(-c2nn(-c3ccccc3)[n+](-c3cccc4ccccc34)n2)cc1 | 17.7%
CCCCCCCCCCCCCCCCCCOc1ccccc1N | 50.3%
CC(C)[N+](C)(CCOC(COc1ccccc1)COc1ccccc1)C(C)C | 83.8%
NC(=O)c1cccc(-c2cc(C(N)=O)ccc2Cl)c1 | 19.1%
CCCCCCCCOC(=O)c1ccc(O)c(OC)c1 | 85.8%
Cc1c2c(cc[n+]1Cc1ccccc1)c1ccc(OCc3ccccc3)cc1n2Cc1ccccc1 | -80.2% (active)
CC1=CC2(C)/C=C(C)/C=C\CC(O)/C=C3/C=CC(=C4C(=O)OC2(CC1C)C4=O)OC3 (stereo not given) | -50.2% (active)
O=C(Nc1ccc2cc3ccc(NC(=O)NC4CCCCC4)cc3nc2c1)NC1CCCCC1 | 56.2%
Cc1cc(C(=O)Nc2ncnc3nc[nH]c23)no1 | 105%
CN1C(=O)N(C)[C@H]2NC(NN)=N[C@H]21 | 98.7%
O=C(Nc1cccc(Cl)c1)Oc1c(Br)c(Br)c(Br)c(Br)c1Br | 91.9%
COc1cccc2cc(-c3cc4ccccc4[nH]3)/c(=N/C(=S)Nc3ccc(C)cc3)oc12 | 74.9%
CC(=O)c1c[nH]c2ccc(-c3ccnc(Nc4ccc(NC(=O)C5CCCC5)c(CN5CCOCC5)c4)n3)cc12 | 10.7%
COc1cc(C2NC(c3cc(OC)c(OC)c(OC)c3)C(C#N)(C#N)C2(C#N)C#N)cc(OC)c1OC (stereo not given) | 106%
C=CCn1c(SCC(=O)Nc2ccc(C(=O)/C=C/c3cc(OC)c(OC)c(OC)c3)cc2)nnc1-c1cc(OC)c(OC)c(OC)c1 | 2.63% (active)
O=C(Nc1nc(-c2ccc(Br)cc2)cs1)c1cc(-c2ccc(Br)cc2)nc2ccc(Cl)cc12 | 76.8%

Reference: PubChem BioAssay (NCI)
